This note sets out measurements from PubChem BioAssay AID485346 (Sanford-Burnham Center for Chemical Genomics, 2010).

About 10,000 (3%) of roughly 330,000 compounds were called active. Shown is part of a subset that was picked to be rich in actives. Unmarked numbers belong to inactive results.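 How the source made its calls: active means inhibition of at least 50% at 8 µM in the primary screen; inactive means the rest.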

For the assay, the target named is Protein Mdm4 (Homo sapiens) + E3 ubiquitin-protein ligase Mdm2 (Homo sapiens) (UniProt O15151+Q00987). The assay is described as follows: disruptors of Mdm2/MdmX RING complex – cell-based, luminescence, split luciferase, SaOS-2, uHTS, primary screen (AID 485346). The note with it: SaOS-2 split-luciferase Mdm2/MdmX complementation, at 8 µM, stronger effect = higher value.
Sequence of Protein Mdm4 (Homo sapiens) + E3 ubiquitin-protein ligase Mdm2 (Homo sapiens) (O15151 whole entry, looked up): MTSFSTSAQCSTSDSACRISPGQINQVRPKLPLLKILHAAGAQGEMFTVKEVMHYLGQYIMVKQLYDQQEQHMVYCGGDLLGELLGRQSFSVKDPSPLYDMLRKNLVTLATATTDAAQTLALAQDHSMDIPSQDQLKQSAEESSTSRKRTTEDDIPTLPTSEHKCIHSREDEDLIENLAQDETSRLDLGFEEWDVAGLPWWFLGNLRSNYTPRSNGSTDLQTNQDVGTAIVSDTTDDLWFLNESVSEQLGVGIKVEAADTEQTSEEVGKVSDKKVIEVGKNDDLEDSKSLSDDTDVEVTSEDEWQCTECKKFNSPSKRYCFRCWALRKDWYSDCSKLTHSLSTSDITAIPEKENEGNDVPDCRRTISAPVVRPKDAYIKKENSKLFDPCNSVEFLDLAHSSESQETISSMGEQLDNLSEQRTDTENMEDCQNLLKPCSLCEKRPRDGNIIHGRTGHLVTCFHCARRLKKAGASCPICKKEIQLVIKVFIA
Sequence of Protein Mdm4 (Homo sapiens) + E3 ubiquitin-protein ligase Mdm2 (Homo sapiens) (Q00987 whole entry, looked up): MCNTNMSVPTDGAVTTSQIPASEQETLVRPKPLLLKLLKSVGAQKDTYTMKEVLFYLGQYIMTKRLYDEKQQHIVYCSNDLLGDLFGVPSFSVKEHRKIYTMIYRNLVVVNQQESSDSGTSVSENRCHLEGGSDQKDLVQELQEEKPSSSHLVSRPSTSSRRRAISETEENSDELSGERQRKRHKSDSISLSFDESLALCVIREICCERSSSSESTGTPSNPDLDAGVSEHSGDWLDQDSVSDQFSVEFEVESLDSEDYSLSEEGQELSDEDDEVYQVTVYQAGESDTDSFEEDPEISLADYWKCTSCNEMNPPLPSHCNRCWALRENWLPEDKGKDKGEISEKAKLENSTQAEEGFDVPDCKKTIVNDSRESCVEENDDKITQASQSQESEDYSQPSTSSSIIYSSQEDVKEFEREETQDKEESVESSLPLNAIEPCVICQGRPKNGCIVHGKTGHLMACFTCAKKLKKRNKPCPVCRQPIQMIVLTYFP
One may read the inhibition as the relative decrease from the control value, in per cent. With `NC(=O)CCC(NS(=O)(=O)c1ccc(Cl)cc1)C(=O)NCc1ccccc1Cl` (configuration not stated), the inhibition was 20.8%.
With `NC(N)=N/N=C/c1ccc(OCc2ccc(Cl)cc2Cl)cc1` the figure was 97.6% (active); with `COc1ccc(C(=O)N2CC3(C)CC2CC(C)(C)C3)cc1OC` (configuration not stated), 16.7%; with `CCNC(=O)COC(=O)/C=C/c1c(C)nn(Cc2cccc(OC)c2)c1Cl`, 11.4%.
In the case of `COc1ccc(/C=C2/SC(=O)N(CCCCCC(=O)Nc3ccccc3C(=O)O)C2=S)cc1`, the inhibition is -4.65%.
The same measure for `Cc1ccc(S(=O)(=O)/N=S(\C)C(C)C)cc1` (configuration not stated): 20.8%; for `S=c1[nH]nc2c3c4c(sc3ncn12)CCCC4`: 14%.
With `COc1cc(C(=O)NCc2nnc(SCC(=O)c3ccc(Cl)cc3)o2)cc(OC)c1OC` the figure was 6.35%.
With `O=C(NCC1(N2CCCCC2)CCCCC1)c1ccc(NS(=O)(=O)c2ccc(F)cc2)cc1` the figure was 8.39%.
For `CCOc1cc2[nH]c(=S)n(Cc3ccc(C(=O)N4CCN(C)CC4)cc3)c(=O)c2cc1OCC`, the inhibition was 91.7% (active).
The same measure for `Cc1c(C)n(Cc2ccc(Cl)cc2)c2ccc(C(=O)NCCCN3CCOCC3)cc12`: 45.2%.
With `CCOC(=O)Cn1c2c(c(-c3ccccc3OC)cc1=O)CCCC2` the figure was -13.8%; with `CC(C)NC(=O)C(=O)NCCCOC(C)C`, 7.36%.
The same measure for `Cc1nnc(NC(=O)Nc2ccc(Cl)c(Cl)c2)s1`: 95.2% (active).
`COc1ccc(S(=O)(=O)N2CCOCC2)cc1NC(=O)c1ccc(OCC(C)C)c(OC)c1`: the inhibition was 38.4%.
With `Cc1ccc(OCCNC(=O)CN2C(=O)NC3(CCCC3)C2=O)cc1`, the inhibition was 15.5%.
The same measure for `CCOC(=O)COn1c(=O)c(-c2ccc(OCC)cc2)[n+]([O-])c2ccccc21`: -23.1%; for `CN(C)c1ccc(-n2cccc2/C=N/n2cnnc2)cc1`: 18.3%.
With `Nn1cnnc1N/N=C/c1cc([N+](=O)[O-])c(Cl)cc1Cl` the figure was -3.78%; with `CS(=O)(=O)c1ccc2nc(NC(=O)c3ccc(Cl)nc3)sc2c1`, 20.5%; with `CCS(=O)(=O)N1CCC(N2CCN(c3ccccc3)CC2)CC1`, 1.56%.
The same measure for `CCCCCCSc1ccc([C@@H]2[C@@H]3C(=O)N(CC)C(=O)[C@@H]3[C@]3(C(=O)OC)CCCCN23)cc1OC`: 54.2% (active); for `CCOc1ccccc1NC(=O)Cc1cccs1`: 2.43%; for `Cc1n[nH]c(C)c1S(=O)(=O)N1CCCC(C(=O)Nc2ccc(Br)cc2)C1` (configuration not stated): 18.8%.
On to `C/C(=N\NC(=O)c1ccc(CSc2nc(C)cc(C)n2)cc1)C1CCCCC1`, for which the inhibition was 11.2%.
With `O=C(NCC1CCCO1)c1cc2c([nH]c3ccccc32)c(-c2ccc(F)cc2)n1` (configuration not stated) the figure was 69.3% (active).
With `CC(=O)Nc1ccc(NC(=O)COC(=O)c2ccccc2C(=O)c2ccccc2)cc1` the figure was 2.79%.
With `C=CCOc1ccc(/C=C/C(=O)OC(C)C(=O)Nc2ccc(NC(C)=O)cc2)cc1` (configuration not stated) the figure was 4.16%; with `COc1ccc(C(=O)NC(=S)NNC(=O)c2c(-c3ccccc3)noc2C)cc1`, 14.7%.
For `COc1ccc(/C=C2\SC(=S)N(CCCC(=O)NC3CCCC3)C2=O)cc1OC`, the inhibition was 42.6%.
With `COC(=O)c1cc(NC(=O)c2nn(C)c(=O)c3ccccc23)cc(C(=O)OC)c1` the figure was 51.2% (active).
The same measure for `C=CCn1c(SCC(=O)NCCCO)nc2sc3c(c2c1=O)CCC3`: 0.393%; for `CC(=O)Nc1ccc(S(=O)(=O)Nc2ccc(N3CCOCC3)c(F)c2)cc1`: -7.04%.
With `Cc1cccc(NC(=O)C(C)SCc2ccccc2)c1` (configuration not stated) the figure was 0.19%.
Take `CCn1c(/C=C/Nc2ccccc2)[n+](CC)c2ccc(C(=O)OCC(F)(F)F)cc21`: the inhibition is 50.7% (active).
With `CCCC1C(=O)N2C(N(C)C)=Nc3ccc(C)cc3N2C1=O` (configuration not stated) the figure was 15.1%; with `Cc1ccc(OCCOCCOc2ccc(Br)cc2/C=N\NC(=O)c2ccncc2)cc1`, 59.9% (active); with `CCN1C(=O)c2cccc3c(S(=O)(=O)Nc4ccccc4O)ccc1c23`, 62.5% (active).
With `O=C(COC(=O)C1CC2C=CC1C2)Nc1ccccc1` (configuration not stated) the figure was -11.4%.
Consider `COc1ccc(OC)c(NC(=O)c2sc3nc(C)cc(C)c3c2N)c1`, for which the inhibition is 58.3% (active).
With `Cc1nc2c(C(=O)NCc3cccs3)cnn2c(C)c1Cc1ccc(F)cc1` the figure was 5.96%; with `CC(=O)N1C(=O)/C(=C2\SC(=S)N(NC(=O)c3ccc(O)cc3)C2=O)c2ccccc21`, -4.31%.
With `Cc1cc(C(=O)Cn2cnc3cc([N+](=O)[O-])ccc3c2=O)c(C)n1CC1CCCO1` (configuration not stated), the inhibition was -7.26%.
With `COc1cc(C)cc(CN2CCC(Cc3ccccc3)CC2)c1O` the figure was -29.4%; with `CCCCCCCCCCOC(=O)C[N+](C)(C)CC1CCCCC1O` (configuration not stated), 23.5%.
The same measure for `COc1ccc(NC(=O)NN2CCN(C)CC2)c(OC)c1`: 0.742%; for `Cc1cccc2cc(CN(Cc3nnnn3Cc3ccccc3)C3CCCC3)c(=O)[nH]c12`: 13.2%.
The same measure for `COc1ccc(NC(=O)CN(C)C(=O)c2cccc(S(=O)(=O)N3CCN(c4ccccc4)CC3)c2)cc1`: 17%.
Consider `O=C(C1CCN(C2CCN(Cc3ccc4cc(F)ccc4n3)CC2)CC1)N1CCCC1`, for which the inhibition was 6.09%.
The same measure for `O=C(NCc1nnc(SCC(=O)N2CCCCCC2)o1)c1ccc(F)cc1`: 10.6%; for `CC(C)(Oc1ccc(Cl)cc1)C(=O)OCC(=O)NCCc1ccc(S(N)(=O)=O)cc1`: -3.95%; for `O=C(CN1CCN(S(=O)(=O)c2ccc3ccccc3c2)CC1)NC(=O)NC1CCCCC1`: 40.4%.
The same measure for `COCCNC(=O)COc1ccc(N(C)S(=O)(=O)c2ccc3ccccc3c2)cc1`: 16.8%; for `O=S(=O)(c1ccccc1)N1CCC(c2ccccc2)CC1`: -19.7%; for `CCOC(=O)/C=C/C(=O)OCC(=O)NC(c1ccccc1)c1ccccc1`: 69.4% (active).
For `CCN1C[C@@H]2[C@@H]3C(=O)N(Cc4ccccc4)C(=O)[C@@H]3[C@](Cc3ccccc3)(C(=O)OC)N2C1=NC1CCCCC1`, the inhibition is 44.3%.
With `COC(=O)c1ccc(NC(=O)c2ccccc2NS(=O)(=O)c2ccccc2)cc1`, the inhibition is 36.9%.
